{"source": "the supplement of paper PMC6555819", "assay_in_all_cases": "PBM binding z-score (relative to random genomic background probes); higher = stronger binding; sequences stand for … in GC…GCGATTGACAGCGTAGAATGAAGG", "key": {"[1]": {"tested_on": "RARb homodimer (NR concentration 270 nM)", "outline": "(§1)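 Scanned fluorescence from custom Agilent 4×180K protein-binding microarrays was regression-normalized. Binding z-scores use random background probes as reference. Ligand-free nuclear receptor dimers were incubated on the arrays for 1 h and detected with antibodies against each partner (one per run).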"}, "[2]": {"tested_on": "RARg:RXRa (NR concentration 270 nM, RXRa partner concentration 90 nM)", "outline": "as §1"}, "[3]": {"tested_on": "RARg homodimer (NR concentration 270 nM)", "outline": "as §1"}, "[4]": {"tested_on": "RXRa DBDmut IVT, anti-RXR (DBD mutation: RXRa K156A/R161A, NR concentration 90 nM)", "outline": "as §1"}, "[5]": {"tested_on": "RXRa homodimer (NR concentration 180 nM)", "outline": "as §1"}, "[6]": {"tested_on": "THRa:RXRa (NR concentration 90 nM, RXRa partner concentration 90 nM)", "outline": "as §1"}, "[7]": {"tested_on": "THRa homodimer (NR concentration 90 nM)", "outline": "as §1"}, "[8]": {"tested_on": "VDR homodimer (NR concentration 270 nM)", "outline": "as §1"}}}
{"sequence": "TCTTGTTGATCAGCAGGTTAAGAAAGCTGGCCAA", "values": [{"measurement": "PBM binding z-score", "setting": "[1]", "result": 0.158}, {"measurement": "PBM binding z-score", "setting": "[2]", "result": -0.129}, {"measurement": "PBM binding z-score", "setting": "[3]", "result": -0.598}, {"measurement": "PBM binding z-score", "setting": "[4]", "result": 0.635}, {"measurement": "PBM binding z-score", "setting": "[5]", "result": 0.257}, {"measurement": "PBM binding z-score", "setting": "[6]", "result": 0.181}, {"measurement": "PBM binding z-score", "setting": "[7]", "result": -0.779}, {"measurement": "PBM binding z-score", "setting": "[8]", "result": -0.748}]}
{"sequence": "TAGCCTAGGTCATTGGGCCAGTATTGTACGCATC", "values": [{"measurement": "PBM binding z-score", "setting": "[1]", "result": 2.89}, {"measurement": "PBM binding z-score", "setting": "[2]", "result": 3.78}, {"measurement": "PBM binding z-score", "setting": "[3]", "result": 4.05}, {"measurement": "PBM binding z-score", "setting": "[4]", "result": 1.46}, {"measurement": "PBM binding z-score", "setting": "[5]", "result": 2.62}, {"measurement": "PBM binding z-score", "setting": "[6]", "result": 2.88}, {"measurement": "PBM binding z-score", "setting": "[7]", "result": 0.793}, {"measurement": "PBM binding z-score", "setting": "[8]", "result": 1.03}]}
{"sequence": "CCTTACGGGTCACTGACAGGCTATAGCATTTGGA", "values": [{"measurement": "PBM binding z-score", "setting": "[1]", "result": 2.85}, {"measurement": "PBM binding z-score", "setting": "[2]", "result": 5.13}, {"measurement": "PBM binding z-score", "setting": "[3]", "result": 4.79}, {"measurement": "PBM binding z-score", "setting": "[4]", "result": 1.86}, {"measurement": "PBM binding z-score", "setting": "[5]", "result": 5.2}, {"measurement": "PBM binding z-score", "setting": "[6]", "result": 2.41}, {"measurement": "PBM binding z-score", "setting": "[7]", "result": -0.00278}, {"measurement": "PBM binding z-score", "setting": "[8]", "result": 0.687}]}
{"sequence": "CAAACTAGGTCAAGAGGTCAAAGTCCGCTTCCCG", "values": [{"measurement": "PBM binding z-score", "setting": "[1]", "result": 5.9}, {"measurement": "PBM binding z-score", "setting": "[2]", "result": 8.2}, {"measurement": "PBM binding z-score", "setting": "[3]", "result": 8.13}, {"measurement": "PBM binding z-score", "setting": "[4]", "result": 2.89}, {"measurement": "PBM binding z-score", "setting": "[5]", "result": 8.25}, {"measurement": "PBM binding z-score", "setting": "[6]", "result": 4.44}, {"measurement": "PBM binding z-score", "setting": "[7]", "result": 2.61}, {"measurement": "PBM binding z-score", "setting": "[8]", "result": 4.47}]}
{"sequence": "TCCAGTAGGTTAGTCGGGGCATTCAGCCAACATA", "values": [{"measurement": "PBM binding z-score", "setting": "[1]", "result": 0.924}, {"measurement": "PBM binding z-score", "setting": "[2]", "result": 0.125}, {"measurement": "PBM binding z-score", "setting": "[3]", "result": 0.158}, {"measurement": "PBM binding z-score", "setting": "[4]", "result": 1.18}, {"measurement": "PBM binding z-score", "setting": "[5]", "result": 0.345}, {"measurement": "PBM binding z-score", "setting": "[6]", "result": 1.19}, {"measurement": "PBM binding z-score", "setting": "[7]", "result": 0.383}, {"measurement": "PBM binding z-score", "setting": "[8]", "result": 0.673}]}
{"sequence": "CCGACTGGGGCAAAGGATACCATACTCAGTACGA", "values": [{"measurement": "PBM binding z-score", "setting": "[1]", "result": 0.263}, {"measurement": "PBM binding z-score", "setting": "[2]", "result": 0.271}, {"measurement": "PBM binding z-score", "setting": "[3]", "result": 0.572}, {"measurement": "PBM binding z-score", "setting": "[4]", "result": -0.0232}, {"measurement": "PBM binding z-score", "setting": "[5]", "result": 0.075}, {"measurement": "PBM binding z-score", "setting": "[6]", "result": -0.155}, {"measurement": "PBM binding z-score", "setting": "[7]", "result": -0.322}, {"measurement": "PBM binding z-score", "setting": "[8]", "result": -0.406}]}
{"sequence": "GCTGACAGGTGAAACGCAGGTAACTCAGGGTGGC", "values": [{"measurement": "PBM binding z-score", "setting": "[1]", "result": 0.252}, {"measurement": "PBM binding z-score", "setting": "[2]", "result": 0.825}, {"measurement": "PBM binding z-score", "setting": "[3]", "result": 0.362}, {"measurement": "PBM binding z-score", "setting": "[4]", "result": -0.702}, {"measurement": "PBM binding z-score", "setting": "[5]", "result": 0.505}, {"measurement": "PBM binding z-score", "setting": "[6]", "result": 1.27}, {"measurement": "PBM binding z-score", "setting": "[7]", "result": -0.547}, {"measurement": "PBM binding z-score", "setting": "[8]", "result": -0.647}]}
